Where a name gives a salt, the structure may show the parent alone. Whole data set: some 2,800 compounds, median “cell viability relative to vehicle” near 1.1, cut for the lowest 2% near 0.19. Only a selection was taken, and the lowest values are over-represented in it overall.
System: NCI-H2228 parental
Test: cell viability relative to vehicle (fraction of vehicle); NCI-H2228 is an ALK-positive lung cancer line and DTP means drug-tolerant persister; higher = less growth inhibition
Settings: 100 nM; treatment time 6 days
Summary of the method: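 The 3114-agent TargetMol anti-cancer compound library was tested at 100 nM for 6 days on parental NCI-H2228 cells and on persister cells derived with 1000 nM of a targeted drug for 13 days. ATP readout by the CellTiter-Glo 3D Cell Viability Assay gave cell viability relative to DMSO vehicle-treated cells.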

Structure (SMILES)	cell viability
O=C(O)CCCCCCCCCO [10-Hydroxydecanoic Acid]	1.17
CC(C)[C@H](N)C(=O)N1CCC[C@H]1B(O)O [Talabostat mesylate]	0.987
CCc1c2c(nc3ccccc13)-c1cc3c(c(=O)n1C2)COC(=O)[C@]3(O)CC [7-Ethylcamptothecin]	0.054
Clc1ccc(OC[C@H]2CCN2)cn1 [Tebanicline hydrochloride]	1.12
C/C=C(\C)C(=O)N[C@@H](c1ccccc1)[C@@H](O)C(=O)O[C@H]1C[C@@]2(O)[C@@H](OC(=O)c3ccccc3)[C@@H]3[C@]4(OC(C)=O)CO[C@@H]4C[C@H](O)[C@@]3(C)C(=O)[C@H](OC(C)=O)C(=C1C)C2(C)C [Cephalomannine]	0.129
C[C@]12CC[C@H](O)C[C@H]1CC[C@@H]1[C@@H]2CC[C@]2(C)[C@@H](c3ccc(=O)oc3)CC[C@]12O [Bufalin]	0.423
C=C1CC[C@H]2[C@@H](/C=C(\C)C(=O)[C@@]3(O)C[C@H](C)[C@H](O)[C@@H]3[C@@H]1O)C2(C)C [Lathyrol]	1.09
CC(=O)O[C@H]1C(=O)[C@@]2(C)[C@H]([C@H](OC(=O)c3ccccc3)[C@]3(O)C[C@H](O)C(C)=C1C3(C)C)[C@]1(OC(C)=O)CO[C@@H]1C[C@@H]2O [Baccatin III]	0.968
CC(=O)OC(C)(C)/C=C/C(=O)[C@](C)(O)[C@H]1[C@H](O)C[C@@]2(C)[C@@H]3CC=C4[C@H](C[C@H](O)C(=O)C4(C)C)[C@]3(C)C(=O)C[C@]12C [Cucurbitacin B]	0.223
C[C@H](Nc1ncnc2[nH]cnc12)c1nc2ccc(F)cc2c(=O)n1-c1ccccc1 [Acalisib]	1.02
O=C(O)CNC(=O)C1C(=O)N(C2CCCCC2)C(=O)N(C2CCCCC2)C1=O [Daprodustat]	1.04
CC(C)[C@]12O[C@H]1[C@@H]1O[C@]13[C@]1(O[C@H]1C[C@H]1C4=C(CC[C@@]13C)C(=O)OC4)[C@@H]2O [Triptolide]	0.121
COc1ccc(/C=C/c2cc(OC)cc(OC)c2)cc1 [Trimethoxystilbene]	1.05
CC1(C)C(C(=O)Nc2ccc(S(=O)(=O)c3ccc(NC(=O)C4C(C)(C)C4(C)C)cc3)cc2)C1(C)C	0.839
C/C(=C\c1csc(C)n1)[C@@H]1C[C@@H]2O[C@@H]2CCC[C@H](C)[C@H](O)[C@@H](C)C(=O)C(C)(C)[C@@H](O)CC(=O)O1 [Epothilone A]	0.0991
CC1(C)C(=O)N(c2ccc(C#N)c(C(F)(F)F)c2)C(=O)N1CCCCO	1.27
COc1cc([C@@H]2c3cc4c(cc3[C@H](O)[C@H]3COC(=O)[C@H]23)OCO4)cc(OC)c1O [4'-Demethylpodophyllotoxin]	0.68
CC[C@@]1(O)C(=O)OCc2c1cc1n(c2=O)Cc2cc3ccccc3nc2-1 [(S)-(+)-Camptothecin]	0.0882

Structure (SMILES)	cell viability
N#Cc1c(Oc2cccc(OS(=O)(=O)CCCC(F)(F)F)c2)cccc1C(F)(F)F	1.01
COc1ccc(/C=C2\CCCN=C2c2cccnc2)c(OC)c1 [GTS 21 dihydrochloride]	1.13
CN(C(=O)/C=C/c1ccoc1)[C@@H]1CC[C@@]2(O)[C@H]3Cc4ccc(O)c5c4[C@@]2(CCN3CC2CC2)[C@H]1O5 [Nalfurafine hydrochloride]	0.993
Cn1c(COP(=O)(NCCBr)NCCBr)cnc1[N+](=O)[O-] [Evofosfamide]	1.15
C/C(=C\c1csc(C)n1)[C@@H]1C[C@@H]2O[C@]2(C)CCC[C@H](C)[C@H](O)[C@@H](C)C(=O)C(C)(C)[C@@H](O)CC(=O)O1 [Epothilone B]	0.141
CN[C@@H](Cc1c[nH]c2ccccc12)C(=O)O [Abrine]	1.08
C[C@H]1CCC2N(C1)C[C@H]1C3CC4[C@@H](CC(=O)C5C[C@@H](O)CC[C@@]54C)C3CCC1[C@]2(C)O (stereo not given in full) [Peiminine]	1.12
C[C@H]1CCC/C=C/[C@@H]2C[C@H](O)C[C@H]2[C@H](O)/C=C/C(=O)O1 [Brefeldin A]	0.0967
COc1cc([C@@H]2c3cc4c(cc3[C@@H](O)[C@H]3COC(=O)[C@H]23)OCO4)cc(OC)c1O [4'-Demethylepipodophyllotoxin]	0.402
C[C@@]12C[C@@H](c3ccoc3)OC(=O)[C@@H]1CC[C@]1(C)[C@H]2[C@@H]2C=C[C@@]1(O)C(=O)O2 [Columbin]	1.06
Cn1c(CCCCCCC(=O)NO)nc2cc(N(CCCl)CCCl)ccc21 [Minomustine]	1.12
CC(=O)OC12COC1CC(O)C1(C)C(=O)C(O)C3=C(C)C(O)CC(O)(C(OC(=O)c4ccccc4)C21)C3(C)C (stereo not given) [10-Deacetylbaccatin III]	1.13
O=C(CBr)c1ccc(O)cc1 [PTP Inhibitor I]	1.01
Cc1c([C@H](C)[C@@H]2NC[C@@H](C)C[C@H]2O)ccc2c1C[C@H]1[C@H]2CC=C2C[C@@H](O)CC[C@@]21C [Veratramine]	1.12
Oc1cc(O)cc(/C=C/c2ccc(O)cc2O)c1 [Oxyresveratrol]	0.982
CN1[C@H]2C[C@H](OC(=O)[C@H](CO)c3ccccc3)C[C@@H]1[C@@H](O)C2 [Anisodamine]	1.1
Clc1ccc(C(OCCN2CCCCC2)c2ccccc2)cc1 (stereo not given) [Cloperastine hydrochloride]	1.15

Source: the supplement of paper PMC10600219
